# Source: PubChem BioAssay AID651548 (Broad Institute, 2012)
# Values joined by “and” are separate entries in the source; they are usually repeats but may differ in a detail not shown here. Equal entries are not always repeated. Out of some 57,000 compounds screened, about 200 (0.35%) were called active.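 The calls were made as follows: active = mean inhibition of replicates at least 50% and every single replicate also reaching 50%; inconclusive = mean inhibition at least 50% but some replicate falls below 50%; inactive = mean inhibition under 50%.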 For the sample, actives were picked, then their nearest neighbours and some compounds at random.
# Molecular target: Histone-lysine N-methyltransferase EZH2 (Homo sapiens) (UniProt Q15910)
# Experiment: inhibition of PRC2 H3K27 methylation – biochemical, DELFIA time-resolved fluorescence, single point, primary screen (AID 651548);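 also: dimethyl H3K27 on biotinylated H3 21-44 peptide detected by antibody; plate controls were median neutral control wells for no effect and median positive control wells for full effect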
# Settings: DELFIA TRF, 1 h, at 12.5 µM, hits give high values
# Histone-lysine N-methyltransferase EZH2 (Homo sapiens), sequence (Q15910 whole entry, looked up): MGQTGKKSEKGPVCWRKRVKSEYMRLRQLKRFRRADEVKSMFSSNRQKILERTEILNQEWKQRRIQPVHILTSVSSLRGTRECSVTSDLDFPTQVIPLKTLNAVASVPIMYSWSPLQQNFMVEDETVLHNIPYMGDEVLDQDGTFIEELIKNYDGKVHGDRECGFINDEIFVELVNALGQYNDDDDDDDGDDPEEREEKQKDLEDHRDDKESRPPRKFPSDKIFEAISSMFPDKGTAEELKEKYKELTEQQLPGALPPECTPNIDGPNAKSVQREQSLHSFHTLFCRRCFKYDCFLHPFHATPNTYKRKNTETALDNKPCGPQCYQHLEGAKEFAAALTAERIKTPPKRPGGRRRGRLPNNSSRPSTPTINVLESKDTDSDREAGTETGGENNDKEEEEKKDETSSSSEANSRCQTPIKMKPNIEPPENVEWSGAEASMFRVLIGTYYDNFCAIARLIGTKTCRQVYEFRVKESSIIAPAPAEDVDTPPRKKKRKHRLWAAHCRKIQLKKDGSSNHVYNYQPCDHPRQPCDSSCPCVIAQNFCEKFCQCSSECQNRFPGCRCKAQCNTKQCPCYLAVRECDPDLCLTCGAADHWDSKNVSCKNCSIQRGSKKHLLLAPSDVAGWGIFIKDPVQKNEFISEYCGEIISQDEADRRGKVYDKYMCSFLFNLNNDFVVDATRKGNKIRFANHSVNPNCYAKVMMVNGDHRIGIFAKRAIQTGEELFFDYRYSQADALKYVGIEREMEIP
row,SMILES,inhibition
1,C[C@@H]1CN([C@@H](C)CO)S(=O)(=O)c2ccc(C#CCC3CCCC3)cc2O[C@@H]1CN(C)C,-6.13% (inactive)
2,C[C@@H]1CN([C@@H](C)CO)C(=O)c2cc(C#CC3CCCCC3)cnc2O[C@@H]1CN(C)Cc1cncnc1,-2.95% (inactive)
3,O=C(C[C@H]1CC[C@H](NC(=O)Nc2ccccc2F)[C@@H](CO)O1)NCc1ccccc1,4.86% (inactive)
4,COc1ccccc1-c1cn(CC[C@H]2CC[C@@H](NC(=O)Cc3ccccn3)[C@@H](CO)O2)nn1,9.32% (inactive)
5,O=C(C[C@@H]1C=C[C@@H](NC(=O)C2CC2)[C@H](CO)O1)NCCCN1CCOCC1,-1.42% (inactive)
6,CC(C)(C)S(=O)N1Cc2cc(C(=O)O)nc(-c3cccc(-c4cc5ccccc5o4)c3)c2[C@@H]1CCO (some centres undefined),9.63% (inactive)
7,C[C@@H](NC(=O)C[C@@H]1C[C@@H]2c3cc(NC(=O)c4cccnc4)ccc3O[C@@H]2[C@H](CO)O1)c1ccccc1,4.89% (inactive)
8,C/C=C/c1ccc2c(c1)O[C@H](CN(C)C(=O)C1CCCCC1)[C@@H](C)CN([C@@H](C)CO)S2(=O)=O,13.7% (inactive)
9,CO[C@H]1CN(C)C(=O)c2cc(NC(=O)Nc3ccccc3F)ccc2OC[C@@H](C)N(CCC(F)(F)F)C[C@@H]1C,-15.8% (inactive)
10,CN1CCN(C(=O)c2cc3c(c(-c4cccc(-c5ccc(C(=O)N(C)C)cc5)c4)n2)[C@@H](CCO)N([S@](=O)C(C)(C)C)C3)CC1,-12.8% (inactive)
11,O=C(N[C@H]1CC[C@@H](CCNS(=O)(=O)c2cccc(Cl)c2)O[C@@H]1CO)c1ccncc1,4.59% (inactive)
12,CO[C@H]1CN(C)C(=O)c2cc(NC(=O)NC(C)C)ccc2OC[C@@H](C)NC[C@@H]1C,4.41% (inactive)
13,CO[C@H]1CN(C)C(=O)c2cc(NS(=O)(=O)c3ccccc3)ccc2OC[C@H](C)NC[C@@H]1C,3.07% (inactive)
14,CC1=CCC(C(C)(C)O[C@@H]2O[C@H](COC(=O)c3cc(O)c(O)c(O)c3)[C@@H](O)[C@H](O)[C@H]2O)CC1 (some centres undefined),91.8% (active)
15,COc1ccc(CNC(=O)C[C@H]2CC[C@H](NC(=O)Nc3ccc4c(c3)OCO4)[C@H](CO)O2)cc1,13.2% (inactive)
16,CCC(=O)N1C[C@@H](C)[C@H](OC)CN(C)C(=O)c2ccc(NC(=O)c3cc(C)on3)cc2OC[C@H]1C,7.38% (inactive)
17,O=C(CCN1CCCCC1)N[C@H]1CC[C@H](CCNS(=O)(=O)c2ccc(F)cc2)O[C@@H]1CO,4.74% (inactive)
18,C[C@@H]1CN([C@H](C)CO)C(=O)c2cccc(NC(=O)CCCCCC(=O)Nc3ccccc3N)c2O[C@H]1CN(C)Cc1ccc(Oc2ccccc2)cc1,-2.58% (inactive)
19,CO[C@@H]1CN(C)C(=O)c2cc(NC(=O)NC3CCCCC3)ccc2OC[C@@H](C)N(C(C)=O)C[C@H]1C,0.307% (inactive)
20,COc1cccc(NC(=O)N[C@H]2C=C[C@@H](CC(=O)Nc3ccc(-c4ccccc4)cc3)O[C@@H]2CO)c1,-1.25% (inactive)
21,CN(C)CCCSc1ccccc1NC(=O)/C=C/c1ccccc1,7.12% (inactive) and -8.56% (inactive)
22,C[C@@H]1CN([C@@H](C)CO)C(=O)c2c(c3ccccc3n2C)-c2ccccc2CO[C@H]1CN(C)C(=O)N[C@H](C)c1ccccc1,-0.352% (inactive)

row,SMILES,inhibition
1,C[C@@H]1CN([C@@H](C)CO)C(=O)c2cc(-c3cccnc3)cnc2O[C@H]1CN(C)Cc1ccc(-c2ccccc2)cc1,7.86% (inactive)
2,COCC(=O)Nc1ccc2c(c1)[C@@H]1C[C@H](CC(=O)NCc3cc(F)ccc3F)O[C@@H](CO)[C@@H]1O2,-6.69% (inactive)
3,CO[C@@H]1CN(C)C(=O)c2cc(NC(=O)c3ccccc3)ccc2OC[C@@H](C)N(C(C)=O)C[C@@H]1C,4.81% (inactive)
4,C[C@@H]1CN([C@H](C)CO)S(=O)(=O)c2ccc(C#CCN(C)C)cc2O[C@@H]1CN(C)C(=O)C1CCCCC1,1.46% (inactive)
5,O=C(C[C@@H]1C[C@@H]2c3cc(NS(=O)(=O)c4ccc(F)cc4)ccc3O[C@@H]2[C@H](CO)O1)NCc1cc(F)ccc1F,17% (inactive)
6,O=C(C[C@H]1C=C[C@@H](NC(=O)c2ccc(F)cc2)[C@@H](CO)O1)NCCc1ccncc1,-4.57% (inactive)
7,COc1ccccc1NC(=O)N[C@H]1CC[C@@H](CC(=O)N[C@@H](C)c2ccccc2)O[C@H]1CO,-11.3% (inactive)
8,C[C@@H]1CN([C@H](C)CO)C(=O)c2cc(NC(=O)CCCN(C)C)ccc2O[C@@H](C)CCCCO[C@H]1CN(C)CC1CCCCC1,-6.09% (inactive)
9,CO[C@H]1CN(C)C(=O)c2cc(NS(=O)(=O)CC(F)(F)F)ccc2OC[C@H](C)N(C(=O)c2ccc3c(c2)OCO3)C[C@H]1C,13% (inactive)
10,CC(C)NC(=O)N[C@@H]1CC[C@H](CCn2cc(-c3ccccc3)nn2)O[C@H]1CO,6.84% (inactive)
11,COc1ccc(C(=O)Nc2ccc3c(c2)OC[C@H](C)N(C(C)=O)C[C@@H](C)[C@@H](OC)CN(C)C3=O)cc1,-11.8% (inactive)
12,O=C(C[C@H]1C=C[C@H](NC(=O)c2cnccn2)[C@@H](CO)O1)NCc1ccccc1F,4.44% (inactive)
13,CO[C@@H](CN(C)C(=O)c1ccc2c(c1)OCO2)[C@@H](C)CN([C@H](C)CO)S(=O)(=O)c1ccccc1,-0.585% (inactive)
14,COCC(=O)N(C)C[C@@H]1Oc2cc(C#CCC(C)C)ccc2S(=O)(=O)N([C@@H](C)CO)C[C@@H]1C,7.89% (inactive)
15,O=C(Nc1ccccc1)N[C@@H]1CC[C@H](CCn2cc(C3(O)CCCC3)nn2)O[C@@H]1CO,-9.38% (inactive)
16,O=C(C[C@H]1C=C[C@H](NC(=O)Nc2ccc(C(F)(F)F)cc2)[C@@H](CO)O1)NCCN1CCCC1,11.8% (inactive)
17,C[C@@H](NC(=O)C[C@H]1C[C@@H]2c3cc(NC(=O)c4ccc5c(c4)OCO5)ccc3O[C@@H]2[C@@H](CO)O1)c1ccccc1,-6.67% (inactive)
18,C[C@@H]1CCCCO[C@H](CN(C)C)[C@H](C)CN([C@@H](C)CO)C(=O)c2cc(NS(=O)(=O)c3ccccc3)ccc2O1,-7.21% (inactive)
19,O=C(C[C@H]1C=C[C@H](NC(=O)c2cccc(F)c2)[C@@H](CO)O1)NCc1ccc(Oc2ccccc2)cc1,-0.132% (inactive)
20,C/C=C/c1ccc2c(c1)O[C@@H](CN(C)C(=O)NC1CCCC1)[C@@H](C)CN([C@H](C)CO)S2(=O)=O,10.7% (inactive)
21,O=C(CN1CCOCC1)N[C@@H]1CC[C@@H](CCn2cc(C3CCCCC3)nn2)O[C@@H]1CO,3.73% (inactive)
22,O=C(C[C@@H]1CC[C@@H](NC(=O)c2ccc3c(c2)OCO3)[C@H](CO)O1)NCc1ccc(F)cc1,-0.86% (inactive)

row,SMILES,inhibition
1,CO[C@@H]1CN(C)C(=O)c2ccc(NC(=O)Nc3c(C)noc3C)cc2OC[C@@H](C)NC[C@H]1C,0.549% (inactive)
2,O=C(Nc1ccccc1F)N[C@@H]1C=C[C@H](CC(=O)N2CCCCC2)O[C@@H]1CO,-6.07% (inactive)
3,C[C@H](NC(=O)C[C@@H]1C[C@@H]2c3cc(NC(=O)Nc4ccc(C(F)(F)F)cc4)ccc3O[C@@H]2[C@H](CO)O1)c1ccccc1,-10.9% (inactive)
4,CO[C@H]1CN(C)C(=O)c2ccc(NC(=O)C3CCCC3)cc2OC[C@@H](C)NC[C@@H]1C,7.43% (inactive)
5,C[C@@H]1CN([C@H](C)CO)S(=O)(=O)c2ccc(C#Cc3ccccc3F)cc2O[C@@H]1CN(C)C(=O)c1ccc2c(c1)OCO2,-7.72% (inactive)
6,CCOC(=O)C1CCCN(C(=O)c2c[nH]n3c(=O)c(Cc4ccc(Cl)cc4)c(C)nc23)C1 (centres undefined),11.7% (inactive)
7,O=C(C[C@@H]1C=C[C@H](NC(=O)Nc2ccc(C(F)(F)F)cc2)[C@H](CO)O1)NCc1cccc(F)c1,-12.8% (inactive)
8,CN1CCN(C(=O)C[C@@H]2C[C@@H]3c4cc(NC(=O)c5ccc6c(c5)OCO6)ccc4O[C@@H]3[C@H](CO)O2)CC1,-2.8% (inactive)
9,CCCCCc1ccc(/C=C/C(=O)Nc2ccccc2C(=O)O)cc1,61.8% (active)
10,Cc1ccccc1S(=O)(=O)NCC[C@@H]1CC[C@@H](NS(=O)(=O)c2ccccc2C)[C@@H](CO)O1,6.69% (inactive)
11,CCC(=O)Nc1ccc2c(c1)OC[C@@H](C)N(Cc1cncnc1)C[C@H](C)[C@@H](OC)CN(C)C2=O,-1.64% (inactive)
12,O=C(O)CCCc1ccccc1,-7.51% (inactive)
13,O=C(C[C@@H]1CC[C@@H](NC(=O)c2ccc3c(c2)OCO3)[C@H](CO)O1)NCc1ccc(Cl)cc1,11.8% (inactive)
14,CO[C@@H]1CN(C)C(=O)c2cc(NC(=O)C3CCC3)ccc2OC[C@H](C)N(C(=O)CN(C)C)C[C@@H]1C,-0.841% (inactive)
15,COCC(=O)Nc1ccc2c(c1)OC[C@H](C)N(Cc1ccccc1OC)C[C@@H](C)[C@@H](OC)CN(C)C2=O,-9.26% (inactive)
16,CN(C)CC(=O)N[C@@H]1CC[C@@H](CCn2cc(C3CC3)nn2)O[C@H]1CO,-8.32% (inactive)
17,C[C@@H]1CN([C@H](C)CO)S(=O)(=O)c2ccc(-c3ccccc3)cc2O[C@H]1CN(C)C(=O)C1CCC1,-4.42% (inactive)
18,CCCNC(=O)C[C@H]1C[C@@H]2c3cc(NC(=O)NC4CCCC4)ccc3O[C@@H]2[C@@H](CO)O1,5.85% (inactive)
19,CO[C@@H]1CN(C)C(=O)c2cc(NC(C)=O)ccc2OC[C@@H](C)N(C(=O)NC2CCCCC2)C[C@H]1C,3.91% (inactive)
20,O=C(CCCCCCC(=O)Nc1ccccc1O)N/N=C/c1ccc(Oc2ccccc2)cc1,60.3% (active)
